An excerpt weighted towards active compounds, which were near 1.3% of everything screened.
CCHF vOTU inh-1: CCHFV vOTU protease inhibition; hit rate 0.55% among 370,000; inhibition, % at 11.5 µM; Pep-AMC fluorescence; AID 651958
VHR inh abs: DUSP3 (human) phosphatase inhibition; P51452; recombinant VHR phosphatase, pNPP absorbance; inhibition, % at 13.3 µM; hit rate 0.52% among 290,000; in the data active = inhibition above about 50%
Target sequence (P51452 whole entry, looked up): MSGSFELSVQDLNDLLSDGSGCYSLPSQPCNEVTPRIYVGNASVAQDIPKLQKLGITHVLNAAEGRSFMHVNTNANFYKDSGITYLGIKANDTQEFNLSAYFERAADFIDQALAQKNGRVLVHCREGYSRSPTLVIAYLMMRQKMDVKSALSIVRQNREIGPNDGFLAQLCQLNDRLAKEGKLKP
3CLpro inhibitor: SARS-CoV 3CLpro protease inhibition. recombinant SARS-CoV 3CLpro, quenched FRET peptide cleavage. inhibition, % at 6 µM. hit rate 0.14% among 290,000; in the data active = inhibition above about 12%
Mtb hypoxia inh: inhibitors of hypoxia-regulated fluorescent reporter in Mycobacterium tuberculosis; AID 1159583; M. tuberculosis hypoxia-regulated fluorescent reporter, fluorescence; fluorescence inhibition, % (test concentration not listed); hit rate 0.1% among 300,000; in the data active = fluorescence inhibition mostly above about 23%, no sharp cut-off; inactive = mostly below about 17%
PriA SSB inh: inhibitors of Klebsiella pneumoniae PriA binding to SSB C-terminal tail; AlphaScreen SSBct-PriA binding, biotinylated peptide; inhibition, % at 33 µM; hit rate 0.6% among 430,000; AID 1272365; in the data active = inhibition mostly above about 37%, no sharp cut-off; inactive = mostly below about 20%
CCHF vOTU inh-2: CCHFV vOTU protease inhibition, confirmation. Recombinant CCHFV vOTU, Pep-AMC fluorescence. shares compounds with CCHF vOTU inh-1. AID 686976. inhibition, % at 11.5 µM. hit rate 17% among 1,900
A number is an active result; – = inactive; · = no result given. Cut-off read from the data, not from the text of the source, unless noted: active = inhibition above about 30%; inactive = the rest.

SMILES	CCHF vOTU inh-1	VHR inh abs	3CLpro inhibitor	Mtb hypoxia inh	PriA SSB inh	CCHF vOTU inh-2
O=S(=O)(Nc1ccc(Cl)c(C(F)(F)F)c1)c1cnc[nH]1	32	–	–	·	–	–
CC[n+]1c(/C=C/c2c[nH]c3ccccc23)ccc2cc(C)ccc21	34	–	–	–	–	–
Cc1cc(NC2=CC(=O)C(=O)c3ccccc32)no1	81	·	·	·	–	96
Cc1cccc(COC[C@H](CC(C)C)N2CCN(C(=O)c3ccc(C(C)(C)C)cc3)CCC2=O)c1	30.5	·	·	·	·	–
CC(=O)N1CC(C(=O)N2CCN(c3ccc(Cl)c(Cl)c3)CC2)C1	·	·	·	·	–	·
COc1ccc2sc(N(CCN3CCOCC3)C(=O)c3cccc(SC)c3)nc2c1	·	·	·	·	–	·
CN(C)S(=O)(=O)c1cccc(NC(=O)CNC2CCCCC2)c1	–	–	–	–	–	·
COC(=O)[C@@]12C[C@@H](CC(=O)NCc3ccc(C)o3)C(=O)N(CCc3ccc(OC)c(OC)c3)C1=CCC(C)(C)C2	36	·	·	·	·	–
CC(C)CC(=O)NC(=S)Nc1ccccc1N1CCCC1	31	–	–	–	–	–
O=C(NC(=S)Nc1ccccc1N1CCCC1)c1cccs1	37	–	–	–	–	38
CN(C(=O)COC(=O)COc1ccc2ccccc2c1)c1c(N)n(Cc2ccccc2)c(=O)[nH]c1=O	30	·	·	–	–	–
CC(C)C[C@H](NC(=O)c1nc[nH]c1C(=O)NC1CCN(C(=O)OC(C)(C)C)CC1)C(=O)OCc1ccccc1	31.2	–	–	·	–	–
Cc1noc(C2CN(CC(=O)N3CCc4ccccc43)C2)n1	·	·	·	·	–	·
O=S(=O)(NCCn1ccc(-c2ccsc2)n1)c1cccs1	·	·	·	·	–	·
Cc1ccc([C@H]2C(C(=O)O)=CC[C@@H](c3ccc(Cl)c(Cl)c3)N2S(=O)(=O)c2ccc(C)cc2)cc1	40	·	·	–	–	–
O=C(Nc1ccc(-c2nc3ccccc3[nH]2)cc1)c1ccc2c(c1)OCO2	36	–	–	–	–	–
COc1ccc(NC(=S)NNc2ccc(S(=O)(=O)Nc3ccccc3C(=O)O)cc2[N+](=O)[O-])cc1	32.8	–	–	–	55.1	–
CCN(CC)C(=O)c1cccc(-c2csc(C(O)c3ccc(F)c(F)c3)n2)c1 (stereo not given)	30	·	·	·	·	–
CCCCCCCCN1C(=O)[C@H](CC(=O)NCc2ccccc2)C[C@@]2(C(=O)OC)CCCCC=C12	40	·	·	·	·	31
O=C(COc1ccccc1F)Nc1cccc(N2CCCCC2=O)c1	·	·	·	·	–	·
CCCCCCCCN1C(=O)[C@@H](CC(=O)NCCc2ccccc2OC)C[C@@]2(C(=O)OC)C1=C[C@H](C(C)C)O[C@@H]2C1CC1	35	·	·	·	·	–
CCOc1ccc2nc(N(CCCN(C)C)C(=O)c3ccc4c(c3)CCCC4)sc2c1	–	–	–	–	–	·
O=c1c(CO)cc(CO)cc(CO)c1O	–	–	–	–	–	·
CCOc1cc(/C=N/NC(=S)Nc2ccccc2C(F)(F)F)ccc1OCC(=O)N1CCOCC1	29.9	–	–	·	·	–
COC1=C(Nc2ccc(O)cc2)C(=O)c2ccccc2C1=O	40	–	–	–	–	–
SMILES	CCHF vOTU inh-1	VHR inh abs	3CLpro inhibitor	Mtb hypoxia inh	PriA SSB inh	CCHF vOTU inh-2
CN(c1ccccc1)c1ccc(/C=C(/CCC(=O)O)c2nc3ccccc3s2)cc1[N+](=O)[O-]	31.7	·	·	–	–	–
CCOC(=O)c1c(-c2ccccc2Cl)csc1N	·	·	·	·	–	·
CCCCCCCCN1C(=O)[C@@H](CC(=O)N2CCN(C(=O)OCC)CC2)C[C@@]2(C(=O)OC)C1=C[C@H](C(C)C)O[C@@H]2C1CC1	33	·	·	·	·	–
CC1(C)COc2cc(NC(=O)Cc3ccc(Cl)cc3)ccc2NC1=O	·	·	·	·	–	·
CCOc1ccccc1NC(=O)c1sc(=S)n(-c2ccc(OC)cc2OC)c1N	·	·	·	·	–	·
Cc1ccc(NC2=CC(=O)C(=O)c3ccccc32)cc1	93	–	–	·	–	70
CCCCCCCCN1C(=O)[C@@H](CC(=O)NCc2ccc(C)o2)C[C@@]2(C(=O)OC)C1=C[C@H](C(C)C)O[C@@H]2C1CC1	30	·	·	·	·	–
COC(=O)c1ccc(CSc2nc(C)ccc2C#N)cc1	·	·	·	·	–	·
CCCCn1c(NS(=O)(=O)c2ccc(C)cc2)c(C(=O)OCC)c2nc3ccccc3nc21	95	–	–	·	–	–
CC1=C(C(=O)N(C(C)C)C(C)C)CC(CC(=O)NCc2cccc3ccccc23)C(=O)N1Cc1ccc(C(C)(C)C)cc1 (stereo not given)	32.8	·	·	·	·	–
CC(C)Cc1ccc(C(C)C(=O)Nc2ccc(O)cc2)cc1 (stereo not given)	29.6	–	–	–	–	–
O=C(CNCc1ccncc1)Nc1cc(S(=O)(=O)N2CCCCC2)ccc1Cl	–	–	–	–	–	·
CSc1ccccc1NC(=O)CN(C)C(=O)COc1cccc2cccnc12	33.2	·	·	–	–	–
NC(=O)c1ccc(NC(=O)[C@@H]2CSCCC(=O)N2)cc1	·	·	·	·	–	·
CCCCOCCCNC(=O)C[C@H]1C[C@@]2(C(=O)OC)C(=C[C@H](C(C)(C)C)O[C@@H]2C)N(Cc2cccc3ccccc23)C1=O	35	·	·	·	·	–
CC(C)Cc1ccc(C(C)C(=O)Nc2cccnc2)cc1 (stereo not given)	–	–	–	–	–	·
Cc1ccc(CNC(=O)c2ccc(NC(=O)CCS(=O)(=O)c3cccs3)cc2)cc1	–	–	–	–	–	·
CCCCCCCCN1C(=O)[C@H](CC(=O)N2CCCC2)C[C@@]2(C(=O)OCC)CCCC=C12	34	·	·	·	·	–
O=C1C(O)=C(O)C(=O)c2ccccc21	104.6	·	·	·	–	60.0
COc1cc(C(C)=O)ccc1OCC(O)CN1CCCCC1 (stereo not given)	·	·	·	·	–	·
COc1ccc(CCC(=O)Nc2cnc3cc(C)nn3c2)cc1	·	·	·	·	–	·
CCN(c1ccc(NC(=O)COC(=O)C2CCN(c3ccc(C(F)(F)F)cn3)CC2)cc1)C(C)C	29.9	·	·	–	–	–
CCCCOCCCNC(=O)C[C@H]1C[C@@]2(C(=O)OC)C(=C[C@H](COCc3ccccc3)O[C@@H]2C)N(Cc2ccc3c(c2)OCO3)C1=O	–	·	·	·	·	·
Cc1ccc([C@@H]2CC=C(C(=O)O)[C@H](c3ccc(Br)cc3)N2S(=O)(=O)c2ccccc2C)cc1	39	·	·	–	–	–
O=c1[nH]ncc(N/N=C\c2ccncc2)c1Cl	34.2	–	–	·	·	–
SMILES	CCHF vOTU inh-1	VHR inh abs	3CLpro inhibitor	Mtb hypoxia inh	PriA SSB inh	CCHF vOTU inh-2
Cc1ccc(-c2ccc(OCC(=O)NC(C)(C)C)cc2)cc1	·	·	·	·	–	·
Cn1c(C(F)(F)F)nn(CCNC(=O)C2CC(=O)N(c3ccccc3)C2)c1=O (stereo not given)	·	·	·	·	–	·
COc1cccc(Oc2ccc(S(=O)(=O)N3CCCC3)cc2[N+](=O)[O-])c1	34	–	–	·	–	–
Cc1ccccc1-c1ccc(N2CCN(S(=O)(=O)c3ccc(Cl)s3)CC2)nn1	·	·	·	·	–	·
Cc1c(C(=O)NCC(c2cccc3ccccc23)N2CCOCC2)cccc1[N+](=O)[O-] (stereo not given)	·	·	·	·	–	·
CCc1cccc(NC(=O)CCCn2nc(CC)n3c(cc4occc43)c2=O)c1	–	–	–	–	–	·
COc1ccc(OC(=O)COc2cc(C)ccc2C)cc1	–	–	–	·	–	·
Cc1ccc(NC2=C(N3CCOCC3)C(=O)c3ccccc3C2=O)cc1	108.2	–	–	–	–	101.1
CCCCCCCCn1c(NS(=O)(=O)c2ccccc2)c(S(=O)(=O)c2ccc(C)cc2)c2nc3ccccc3nc21	·	·	·	·	–	·

Bioassay records from PubChem.
